# This is part of a sample that, as a whole, favours compounds with a hit. Of some 83,000 tested, about 20% had one in any assay.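 Activity criterion: percent growth below 10, measured after cells in 96-well plates were exposed to a single compound concentration for 48 hours.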 Calls of active or inactive are those of the source.
# Test system: MDA-MB-435 melanoma
# Assay: NCI-60 one-dose screen, 48 h (100 = growth as untreated, 0 = no growth, -100 = all killed)
# Conditions: 10 µM unless noted
row,SMILES,growth
1,COc1cc2nc(NC3CCC3)nc(NC3CCN(C(C)C)CC3)c2cc1OC,-48% (active)
2,O=C(c1nc2ccccc2[nH]1)C1[C@@H](c2cccc(O)c2)C2CC3CCCCC3N2[C@@]12C(=O)Nc1cc(Cl)ccc12 (stereo not given in full),29.3% (inactive)
3,CCN1C(=O)N(c2ccccc2)C2NN=c3s/c(=C4\C(=O)N(C(C)C)c5ccccc54)c(=O)n3C21 (stereo not given),-21.2% (active)
4,Cc1sc2ncn(CC(=O)Nc3ccc(S(N)(=O)=O)cc3)c(=O)c2c1C,105% (inactive)
5,COC(=O)c1c2c(c(C)[n+]([O-])c1C)C(=O)C(NCc1ccc(F)c(F)c1)=CC2=O,-88.4% (active)
6,CNCCNc1nc2ccccc2c2c(=O)c3cccc(OC)c3sc12,-72.7% (active)
7,CNCCNc1nc2ccccc2c2c(=O)c3cccc(C)c3sc12,6.07% (active)
8,COc1cc(/C=C2\Oc3cc(OCCCN4CCCC4)ccc3C2=O)cc(OC)c1,78.9% (inactive)
9,COC(=O)[C@H](NC(=O)C1(C)CCC[C@]2(C)[C@H]3C[C@H]4C(C(C)C)=C[C@]3(CC[C@@H]12)[C@@H]1C(=O)CCC(=O)[C@@H]14)C(C)C (stereo not given in full),104% (inactive)
10,COc1cc(/C=C2\CN(C)C/C(=C\c3cc(CN4CCCCC4)c(O)c(OC)c3)C2=O)cc(CN2CCCCC2)c1O,2.5% (active)
11,O=S(=O)(Nc1ncccn1)c1ccc(NC2Nc3nc4ccccc4nc3S2)cc1 (stereo not given),98.3% (inactive)
12,O=C1CCC(N2C(=O)c3cccc(NCCCCCCOc4ccc(Nc5nccc(Nc6ccccc6)n5)cc4)c3C2=O)C(=O)N1 (stereo not given),75.9% (inactive)
13,Cc1c(-c2csc(-n3nc(C(F)(F)F)cc3C(F)(F)F)n2)no[n+]1[O-],99.2% (inactive)
14,O=C(NCc1ccccc1)C1CN(c2ccc(Cl)cc2)N(c2ccc(Cl)cc2)C1=O (stereo not given),3.28% (active)
15,c1ccc2c(c1)oc1cc3sccc3nc12,99.7% (inactive)
16,CCCCC1COc2cccc3c2N1C=C/C3=C\C(=O)N(C)c1ccccc1 (stereo not given),69% (inactive)
17,COc1cc(/C=C/C(=O)c2ccc(Nc3nc(NCCO)nc(N4CCOCC4)n3)cc2)cc(OC)c1OC,10.1% (inactive)
18,Cc1cccc2c(=O)c3c(sc12)c(NCCCNCCO)nc1ccccc13,29.5% (inactive)
19,COc1cc(/C=C2\CN(C)C/C(=C\c3cc(CN4CCCC4)c(O)c(OC)c3)C2=O)cc(CN2CCCC2)c1O,67.6% (inactive)
20,O=C(/C=C/c1ccc(C(F)(F)F)cc1)c1ccc(Nc2nc(NCCO)nc(N3CCOCC3)n2)cc1,22.1% (inactive)
21,NCCOc1ccccc1/C=C1\c2ccccc2-c2ccc([N+](=O)[O-])cc21,-53.8% (active)
22,O=C(/C=C/c1ccc(F)cc1)c1ccc(Nc2nc(NCCO)nc(Nc3ccc(Cl)cc3)n2)cc1,74.5% (inactive)
23,O=c1oc2ccc(Br)cc2c(=O)n1-c1ccc(Br)cc1F,-8.23% (active)
24,NCCNc1nc2ccccc2c2c(=O)c3cc(F)cc(Cl)c3sc12,-95.2% (active)
25,CCCN1CCN(c2ccc3nc(-c4ccc5nc(-c6cc(OC)ccc6OC)[nH]c5c4)[nH]c3c2)CC1,106% (inactive)
26,Cc1ccc(C2CC(c3ccc(Nc4nc(NCCO)nc(Nc5ccc(Cl)cc5)n4)cc3)=NN2c2cc(Cl)cc(Cl)c2)cc1 (stereo not given),98.8% (inactive)

# Test system: SW-620 colon
# Assay: as above
# Conditions: 10 µM unless noted
row,SMILES,growth
1,C=C1C(=O)O[C@H]2[C@H]1CC/C(COC(=O)/C=C\C(=O)O)=C\CC[C@@]1(C)O[C@@H]21,105% (inactive)
2,CCCCC1CCc2cccc3c(SCC(=O)N(C)c4ccc(Cl)cc4)cc[n+]1c23 (stereo not given),106% (inactive)
3,O=C(c1nc2ccccc2[nH]1)C1C(c2cccc([N+](=O)[O-])c2)C2CC3CCCCC3N2[C@@]12C(=O)Nc1cc(Cl)ccc12 (stereo not given in full),37.9% (inactive)
4,O=C1/C(=C/c2ccc(O)cc2)COc2ccc(O)cc21,87.2% (inactive)
5,O=C1/C(=C/c2ccc(O)cc2)COc2ccc(O)c(O)c21,28.4% (inactive)
6,COc1cc2nc(NC3CCCC3)nc(NC3CCN(C(C)C)CC3)c2cc1OC,59.2% (inactive)
7,Cc1ccccc1CNC(=O)C1CN(c2ccc(Cl)cc2)N(c2ccc(Cl)cc2)C1=O (stereo not given),81.9% (inactive)
8,COc1cc(C2CC(c3ccc(Nc4nc(NCCO)nc(N5CCOCC5)n4)cc3)=NN2c2cc(Cl)cc(Cl)c2)cc(OC)c1OC (stereo not given),81.6% (inactive)
9,O=C(c1nc2ccccc2[nH]1)C1C(c2ccc([N+](=O)[O-])cc2)C2CC3CCCCC3N2[C@@]12C(=O)Nc1cc(Cl)ccc12 (stereo not given in full),31.6% (inactive)
10,O=C(Cn1cc(COc2ncnc3c2cnn3-c2ccccc2)nn1)Nc1cccc2ccccc12,99.1% (inactive)
11,CN1C(=O)N(C)C2Nn3c(s/c(=C\c4ccc(Cl)cc4Cl)c3=O)=NC21 (stereo not given),63.1% (inactive)
12,O=Cc1cc2ccccc2nc1Nc1nccs1,27.5% (inactive)
13,O=C1/C(=C/c2cccc(O)c2)COc2ccc(O)cc21,9.65% (active)
14,COc1cc2nc(NC3CCC3)nc(NC3CCN(C(C)C)CC3)c2cc1OC,38.7% (inactive)
15,O=C(c1nc2ccccc2[nH]1)C1[C@@H](c2cccc(O)c2)C2CC3CCCCC3N2[C@@]12C(=O)Nc1cc(Cl)ccc12 (stereo not given in full),39.3% (inactive)
16,CCN1C(=O)N(c2ccccc2)C2NN=c3s/c(=C4\C(=O)N(C(C)C)c5ccccc54)c(=O)n3C21 (stereo not given),35.2% (inactive)
17,Cc1sc2ncn(CC(=O)Nc3ccc(S(N)(=O)=O)cc3)c(=O)c2c1C,100% (inactive)
18,COC(=O)c1c2c(c(C)[n+]([O-])c1C)C(=O)C(NCc1ccc(F)c(F)c1)=CC2=O,3.6% (active)
19,CNCCNc1nc2ccccc2c2c(=O)c3cccc(OC)c3sc12,-80.1% (active)
20,CNCCNc1nc2ccccc2c2c(=O)c3cccc(C)c3sc12,-62.4% (active)

row,SMILES,growth
1,COc1cc(/C=C2\Oc3cc(OCCCN4CCCC4)ccc3C2=O)cc(OC)c1,5.52% (active)
2,COC(=O)[C@H](NC(=O)C1(C)CCC[C@]2(C)[C@H]3C[C@H]4C(C(C)C)=C[C@]3(CC[C@@H]12)[C@@H]1C(=O)CCC(=O)[C@@H]14)C(C)C (stereo not given in full),106% (inactive)
3,COc1cc(/C=C2\CN(C)C/C(=C\c3cc(CN4CCCCC4)c(O)c(OC)c3)C2=O)cc(CN2CCCCC2)c1O,20% (inactive)
4,O=S(=O)(Nc1ncccn1)c1ccc(NC2Nc3nc4ccccc4nc3S2)cc1 (stereo not given),99.3% (inactive)
5,O=C1CCC(N2C(=O)c3cccc(NCCCCCCOc4ccc(Nc5nccc(Nc6ccccc6)n5)cc4)c3C2=O)C(=O)N1 (stereo not given),91% (inactive)
6,Cc1c(-c2csc(-n3nc(C(F)(F)F)cc3C(F)(F)F)n2)no[n+]1[O-],104% (inactive)
7,O=C(NCc1ccccc1)C1CN(c2ccc(Cl)cc2)N(c2ccc(Cl)cc2)C1=O (stereo not given),60.8% (inactive)
8,c1ccc2c(c1)oc1cc3sccc3nc12,96.6% (inactive)
9,CCCCC1COc2cccc3c2N1C=C/C3=C\C(=O)N(C)c1ccccc1 (stereo not given),73.4% (inactive)
10,COc1cc(/C=C/C(=O)c2ccc(Nc3nc(NCCO)nc(N4CCOCC4)n3)cc2)cc(OC)c1OC,7.8% (active)
11,Cc1cccc2c(=O)c3c(sc12)c(NCCCNCCO)nc1ccccc13,-51.6% (active)
12,COc1cc(/C=C2\CN(C)C/C(=C\c3cc(CN4CCCC4)c(O)c(OC)c3)C2=O)cc(CN2CCCC2)c1O,54.5% (inactive)
13,O=C(/C=C/c1ccc(C(F)(F)F)cc1)c1ccc(Nc2nc(NCCO)nc(N3CCOCC3)n2)cc1,-6.72% (active)
14,NCCOc1ccccc1/C=C1\c2ccccc2-c2ccc([N+](=O)[O-])cc21,-82.4% (active)
15,O=C(/C=C/c1ccc(F)cc1)c1ccc(Nc2nc(NCCO)nc(Nc3ccc(Cl)cc3)n2)cc1,46.3% (inactive)
16,O=c1oc2ccc(Br)cc2c(=O)n1-c1ccc(Br)cc1F,5.96% (active)
17,NCCNc1nc2ccccc2c2c(=O)c3cc(F)cc(Cl)c3sc12,-78.9% (active)
18,CCCN1CCN(c2ccc3nc(-c4ccc5nc(-c6cc(OC)ccc6OC)[nH]c5c4)[nH]c3c2)CC1,-70.2% (active)
19,Cc1ccc(C2CC(c3ccc(Nc4nc(NCCO)nc(Nc5ccc(Cl)cc5)n4)cc3)=NN2c2cc(Cl)cc(Cl)c2)cc1 (stereo not given),101% (inactive)

# Source: PubChem BioAssay (NCI)
